Data from the supplement of paper PMC9446081.
± gives the standard deviation of the averaged measurements.

What follows are molecules tested against MurC (UniProt C4ZRI6) (assay: relative enzymatic activity vs untreated control (fraction); higher = less inhibition). Conditions: 100 µM; incubation time: 2 h at 37 C.
MurC, sequence (C4ZRI6 whole entry, looked up): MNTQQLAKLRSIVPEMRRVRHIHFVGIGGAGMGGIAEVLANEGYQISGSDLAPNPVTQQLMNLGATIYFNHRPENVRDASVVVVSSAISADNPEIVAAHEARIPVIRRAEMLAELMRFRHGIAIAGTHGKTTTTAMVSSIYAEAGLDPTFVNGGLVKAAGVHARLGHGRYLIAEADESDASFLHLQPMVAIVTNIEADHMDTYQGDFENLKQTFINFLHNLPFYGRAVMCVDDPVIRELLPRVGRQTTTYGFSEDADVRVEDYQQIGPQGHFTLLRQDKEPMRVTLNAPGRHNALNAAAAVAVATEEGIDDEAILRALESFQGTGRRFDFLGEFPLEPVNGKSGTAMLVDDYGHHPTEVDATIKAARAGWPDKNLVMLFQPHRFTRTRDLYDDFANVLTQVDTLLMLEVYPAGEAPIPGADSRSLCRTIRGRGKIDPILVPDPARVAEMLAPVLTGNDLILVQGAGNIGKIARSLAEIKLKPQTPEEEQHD
Protocol: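 In vitro enzymatic inhibition assays (ProFoldin kits) for 12 purified essential E. coli enzymes or complexes, each treated with 218 active antibacterial compounds at 100 µM for 2 h at 37°C. Read-outs were fluorescence or absorbance (phosphate detection, dye binding), converted to activity via standard curves and expressed relative to untreated DMSO controls.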
`Cl.Cl.N=C(NCCCCCCNC(=N)NC(=N)Nc1ccc(Cl)cc1)NC(=N)Nc1ccc(Cl)cc1` gave a relative enzymatic activity of 0.901 ± 0.04.
For `CCCCCCCCCCCCCCCC[N+](C)(C)Cc1ccccc1.[Cl-]`, the relative enzymatic activity was 0.176 ± 0.051.
Molecule `CCCC[P+](CCCC)(CCCC)Cc1ccc(NC(=O)[C@H](Cc2ccc3ccccc3c2)N/C(=N/C2CCCCC2)NC2CCCCC2)cc1` has a relative enzymatic activity of 0.557 ± 0.44.
Molecule `COc1c(N2CC3CCCNC3C2)c(F)cc2c(=O)c(C(=O)O)cn(C3CC3)c12.Cl` (stereo not given) has a relative enzymatic activity of 1.01 ± 0.025.
With `NC(C(=O)NC1C(=O)N2C(C(=O)O)=C(Cl)CSC12)c1ccccc1` (stereo not given) the relative enzymatic activity was 0.944 ± 0.023.
Molecule `Cc1scc2c1N(C(=O)CN1CCN(C)CC1)c1ccccc1NC2=O.Cl` has a relative enzymatic activity of 0.945 ± 0.037.
`COC1C=COC2(C)Oc3c(C)c(O)c4c(O)c(c5c(nc6cc(C)ccn65)c4c3C2=O)NC(=O)C(C)=CC=CC(C)C(O)C(C)C(O)C(C)C(OC(C)=O)C1C` (stereo not given) was tested, and the relative enzymatic activity was 0.715 ± 0.08.
`CC[C@H](C)C[C@H](C)CCCCCCCCC(=O)N[C@H]1C[C@@H](O)[C@@H](NCCN)NC(=O)[C@@H]2[C@@H](O)CCN2C(=O)[C@H]([C@H](O)CCN)NC(=O)[C@H]([C@H](O)[C@@H](O)c2ccc(O)cc2)NC(=O)[C@@H]2C[C@@H](O)CN2C(=O)[C@H]([C@@H](C)O)NC1=O` showed a relative enzymatic activity of 0.94 ± 0.061.
Work on `CON=C1CN(c2nc3c(cc2F)c(=O)c(C(=O)O)cn3C2CC2)CC1CN.CS(=O)(=O)O` (stereo not given) yielded a relative enzymatic activity of 0.669 ± 0.18.
Work on `COC1=C(N)C(=O)c2nc(-c3nc(C(=O)O)c(C)c(-c4ccc(OC)c(OC)c4O)c3N)ccc2C1=O` yielded a relative enzymatic activity of 1.31 ± 0.37.
In the case of `C/C(=C\C(=O)OCCCCCCCCC(=O)O)C[C@@H]1OC[C@H](C[C@@H]2O[C@H]2[C@@H](C)[C@H](C)O)[C@@H](O)[C@H]1O`, the relative enzymatic activity is reported as 0.891 ± 0.065.
`O=C1C=CC(=O)N1` was tested, and the relative enzymatic activity was 0.992 ± 0.03.
Molecule `COC1C=COC2(C)Oc3c(C)c(O)c4c(O)c(c(C=NN5CCN(C)CC5)c(O)c4c3C2=O)NC(=O)C(C)=CC=CC(C)C(O)C(C)C(O)C(C)C(OC(C)=O)C1C` (stereo not given) has a relative enzymatic activity of 0.282 ± 0.059.
With `O=C1CN(/N=C/c2ccc([N+](=O)[O-])o2)C(=O)N1` the relative enzymatic activity was 1.33 ± 0.34.
`CC1COc2c(C3(N)CC3)c(F)cc3c(=O)c(C(=O)O)cn1c23.CS(=O)(=O)O` (stereo not given) was tested, and the relative enzymatic activity was 0.958 ± 0.027.
Molecule `CNC1C(O)C(NC)C2OC3(O)C(=O)CC(C)OC3OC2C1O.Cl.Cl` (stereo not given) has a relative enzymatic activity of 0.914 ± 0.024.
In the case of `CCOC(=O)OC(C)OC(=O)C1N2C(=O)C(NC(=O)C(N)c3ccccc3)C2SC1(C)C.Cl` (stereo not given), the relative enzymatic activity is reported as 1.01 ± 0.035.
`O=C(O)P(=O)(O)O` showed a relative enzymatic activity of 0.972 ± 0.058.
`C[C@H]1[C@H](NC(=O)/C(=N\OC(C)(C)C(=O)O)c2csc(N)n2)C(=O)N1S(=O)(=O)O` was tested, and the relative enzymatic activity was 1.29 ± 0.45.
With `Cc1nnc(SCC2=C(C(=O)O)N3C(=O)[C@@H](NC(=O)Cn4cnnn4)[C@H]3SC2)s1` the relative enzymatic activity was 0.988 ± 0.078.
`CC[C@H]1OC(=O)[C@H](C)[C@@H](O[C@H]2C[C@@](C)(OC)[C@@H](O)[C@H](C)O2)[C@H](C)[C@@H](O[C@@H]2O[C@H](C)C[C@H](N(C)C)[C@H]2O)[C@](C)(O)C[C@@H](C)C(=O)[C@H](C)[C@@H](O)[C@]1(C)O` showed a relative enzymatic activity of 0.959 ± 0.064.
Work on `CCn1cc(C(=O)O)c(=O)c2cc(F)c(N3CCN(C(=S)Nc4cc(C(F)(F)F)ccc4Cl)CC3)cc21` yielded a relative enzymatic activity of 1.07 ± 0.069.
`NC(=O)[C@@H]1C(=O)C[C@@H]2C[C@@H]3Cc4cccc(O)c4C(=O)[C@@H]3C(=O)[C@]2(O)C1=O` gave a relative enzymatic activity of 1.17 ± 0.092.
With `O=C(O)c1cn(C2CC2)c2cc(N3CCC(O)(COc4ccc(N5C[C@H](CO)OC5=O)cc4F)CC3)c(F)cc2c1=O` the relative enzymatic activity was 1.38 ± 0.025.
For `NC(=O)N/N=C/c1ccc([N+](=O)[O-])o1`, the relative enzymatic activity was 1.08 ± 0.033.
`COC1(NC(=O)C2SC(=C(C(N)=O)C(=O)O)S2)C(=O)N2C(C(=O)O)=C(CSc3nnnn3C)CSC21` (stereo not given) gave a relative enzymatic activity of 0.978 ± 0.098.
For `Nc1ncn(C2OC(CO)C(O)C2O)c(=O)n1` (stereo not given), the relative enzymatic activity was 0.989 ± 0.025.
For `Cl.N=C(N)n1cccn1`, the relative enzymatic activity was 0.968 ± 0.063.
Molecule `CS(=O)(=O)c1ccc(C(O)C(CF)NC(=O)C(Cl)Cl)cc1` (stereo not given) has a relative enzymatic activity of 1.04 ± 0.036.
`CC(=O)On1cc(F)c(=O)[nH]c1=O` showed a relative enzymatic activity of 1.07 ± 0.079.
`CCC1OC(=O)C(C)C(=O)C(C)C(OC2OC(C)CC(N(C)C)C2O)C(C)(OC)CC(C)C(=O)C(C)C2N(CCCCn3cnc(-c4cccnc4)c3)C(=O)OC12C` (stereo not given) gave a relative enzymatic activity of 0.741 ± 0.33.
For `Cl.O=C(O)c1cn(-c2ccc(F)cc2)c2cc(N3CCNCC3)c(F)cc2c1=O`, the relative enzymatic activity was 0.836 ± 0.012.
In the case of `CO/N=C(\C(=O)N[C@@H]1C(=O)N2C(C(=O)O)=C(C[N+]3(C)CCCC3)CS[C@H]12)c1csc(N)n1`, the relative enzymatic activity is reported as 0.8921 ± 0.007.
`Cl.NC1CCN(c2c(F)cc3c(=O)c(C(=O)O)cn(C4CC4)c3c2Cl)C1` (stereo not given) gave a relative enzymatic activity of 1.06 ± 0.063.
`C=C1c2cccc(O)c2C(=O)[C@@H]2C(=O)[C@]3(O)C(=O)[C@@H](C(N)=O)C(=O)[C@@H](N(C)C)[C@@H]3[C@@H](O)[C@H]12` showed a relative enzymatic activity of 1.03 ± 0.034.
`CON=C(C(=O)NC1C(=O)N2C(C(=O)OCOC(=O)C(C)(C)C)=C(C=Cc3scnc3C)CSC12)c1csc(N)n1` (stereo not given) showed a relative enzymatic activity of 0.659 ± 0.044.
Work on `CC1CCC2(C)C(C=O)=CCCC2C1(C)CC1OC(O)C(=O)C12CO2` (stereo not given) yielded a relative enzymatic activity of 0.933 ± 0.1.
`O=C(NO)c1cn(-c2cccc(C(=O)N3CCC4(CC3)C(=O)NCN4c3ccccc3)c2)nn1` gave a relative enzymatic activity of 0.552 ± 0.15.
In the case of `COc1ccc2c(c1OC)C(=O)OC2C1c2c(cc3c(c2OC)OCO3)CCN1C.Cl` (stereo not given), the relative enzymatic activity is reported as 1.45 ± 0.16.
`CCn1cc(C(=O)O)c(=O)c2cc(F)c(N3CCN(C)CC3)cc21.CS(=O)(=O)O` gave a relative enzymatic activity of 1.02 ± 0.013.
